KB-V1 MDR tox = kills drug-selected multidrug resistant KB-V1 cells; actives 3.4% (n = 400,000); Potency, µM (doses to about 46.1 µM), hits mostly cytotoxic; KB-V1 MDR cells viability, CellTiter-Glo, 72 h; also: % is scaled to controls: 0 for no effect and ±100 for the full control effect; nearly all actives have a fitted effect of over 60% in size
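Cytotoxicity via CellTiter-Glo luminescence after 72 h compound exposure at 37 degrees C. Cells: drug-selected KB-V1 line, DMEM phenol-red free plus 10% FBS. Compounds tested at multiple concentrations; normalized data fitted to concentration-effect curves.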
KB-3-1 cytotox = KB-3-1 parental cell cytotoxicity. KB-3-1 viability, CellTiter-Glo ATP luminescence, 72 h. Potency, µM (series often up to 46.1 µM), usual class: cytotoxic. actives 1.4% (n = 400,000). AID 1347075; also: % is scaled to controls: 0 for no effect and ±100 for the full control effect; nearly all actives have a fitted effect of over 60% in size
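Luminescent ATP read-out (CellTiter-Glo) measures survival of drug-naive KB-3-1 cells after 72 h compound exposure at 37 °C. Titration series was screened from lowest to highest concentration, with DMSO vehicle plates as background controls.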
MCF10A rereplic = DNA re-replication induction in MCF 10a cells. actives 2.9% (n = 350,000). Potency, µM (top dose mostly 46.1 µM), without a hit: at the top dose activity, positive = re-replication, most hits filed as activators. AID 624296. MCF 10A DNA re-replication, Hoechst nuclear intensity, 48 h; also: % of control where 0% means no effect; nearly all actives have a fitted effect of over 50% in size
SW480 rerep = DNA re-replication induction in SW480 cells; SW480 DNA re-replication, Hoechst DNA content imaging, 48 h; Potency, µM (highest dose often 46.1 µM), without a hit: at the top dose re-replication activation, hits mostly activators; actives 1.8% (n = 340,000); AID 624297; also: % of control where 0% means no effect; nearly all actives have a fitted effect of over 55% in size
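250 cells/well; 23 nL cpd via pin tool; 48 hr, 37 C, 5% CO2; Hoechst 40 min; imager read of total nuclear intensity, ex 405/em 500-530 nm.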
PINK1 expr mod = modulators of PINK1 expression; PINK1 immunofluorescence, high-content cytometry, 24 h; Potency, µM (top dose mostly 76.6 µM), without a hit: top-dose activation (PINK1 increase), most hits filed as activators; actives 0.2% (n = 410,000); active = well fitted activation curve with a large enough effect; inconclusive = small, poorly fitted or top-dose-only effect; cell line not stated here; also: % of control where 0% means no effect; nearly all actives have a fitted effect of over 65% in size
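A stable cell line was treated with compounds at 5 concentrations for 24 hours, with CCCP as control. PINK1 levels and mitochondrial localization were measured by immunofluorescence with mitochondrial, cell and nuclear markers after fixation, read by laser-scanning cytometry.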
* = called active by the depositor; i = inactive; u = inconclusive; x = no result given; [ ] = dose if it differs, or a comment. Most compounds without a hit are left out; they make up all but 6.7% or so of the library. Unless noted, calls follow the shape of the dose curve; as a rule, active = well fitted curve in the direction sought with a large enough effect; inconclusive = small, poorly fitted or top-dose-only effect, or another doubt; inactive = no such curve, though single readings can be large; an effect the other way counts as inactive or inconclusive. Potency is read from the fitted curve at half-maximal effect.

SMILES	KB-V1 MDR tox	KB-3-1 cytotox	MCF10A rereplic	SW480 rerep	PINK1 expr mod
Cc1ccc(Cn2cc(CN3CC(N4CCCC4)CS3(=O)=O)nn2)cc1 (stereo not drawn)	i	i	x	x	0.3%
COc1ccc(S(=O)(=O)Nc2cc(C)c(O)c(S(=O)(=O)c3ccccc3)c2)cc1	16.4µM*	i	-0.7%	0.7%	36.4%[38.3 µM]
CC(C)Sc1ncc(Cl)c(C(=O)N(Cc2ccc(N(C)C)cc2)C2CCS(=O)(=O)C2)n1 (stereo not drawn)	i	i	x	x	0.6%
CCCCc1ccc(NC(=S)NCc2cccnc2)cc1	14.6µM*	u	u	-16.8%	0.9%
CCOc1cc(/C=C/C(=O)c2ccc(C)cc2)ccc1OCC(=O)N(C)C	14.6µM*	u	23.1µM*	u	-1.6%
CCCCCn1ccc(=N)cc1	i	i	-2.3%	4.0%	0.3%
c1ccc(Cn2nnc3c(NCCN4CCOCC4)ncnc32)cc1	i	u	10.1%	-3.8%	2.2%[38.3 µM]
O=C(NNC(=O)c1cccnc1SCc1cccc([N+](=O)[O-])c1)c1ccc(F)cc1	16.4µM*	u	10.0%	2.0%	0.0%
CCOC(=O)c1sc2ccccc2c1OC(=O)c1ccccc1OC	i	i	u	0.581µM*	0.7%
COc1ccc2cc(-c3csc(-c4cccnc4)n3)ccc2c1	i	i	14.6µM*	15.8%	-0.7%
O=C(NCCCn1cccn1)c1cc(COc2ccccc2)on1	i	i	x	x	-0.4%
Cc1cccc(C(=O)NCc2nnc(SCC(=O)NC(C)c3ccccc3)n2C)c1 (stereo not drawn)	i	i	-3.9%	18.4µM*	-1.0%
COc1ccc(-c2nc(Cn3c(SCc4ccc(F)cc4)nc4ccncc43)c(C)o2)cc1OC	i	u	3.66µM*	0.0%	-0.5%
O=S(=O)(Nc1ccc2c(c1)oc1ccccc12)N1CCCC1	i	i	-15.5%	-1.9%	-1.8%
CCCCN(CC)CCCNC(=O)c1cc2c(=O)n(C)c3ccccc3c2n1C	i	16.4µM*	u	10.9%	7.7%
O=C(COC(=O)/C=C/c1ccccc1)Nc1cc(C(F)(F)F)ccc1N1CCOCC1	i	i	-7.9%	4.5%	4.4%
CCN1CCN(Cc2ccc(NC(=O)c3cc(NC(=O)c4cc(-c5ccc(OC)cc5)n[nH]4)cc(OC)c3)cc2C(F)(F)F)CC1	16.4µM*	i	8.9%	28.2%	-0.3%
COc1ccc(NC(=O)c2oc3ccccc3c2NC(=O)Cc2cccs2)cc1	u	i	x	x	6.8%
COC(=O)Cn1ccc(N(C)C)c(C#N)c1=O	i	i	9.2µM*	6.51µM*	-4.4%[38.3 µM]
CN1CCc2c(OCC(=O)N3CCCc4ccccc43)cccc2C1=O	u	i	8.6%	u	1.4%
Cc1cc(-c2cn3ccccc3n2)c(C)n1-c1ccccc1	i	u	20.6µM*	u	u
COc1cc(-c2cc(C)c3cccc(OC)c3n2)cc2c1OCCN(C(=O)CCn1ccc(C)n1)C2	x	x	x	x	-0.1%
COc1ccc(COc2ccsc2C(=O)Nc2ccc(Cl)c(Cl)c2)cc1	i	i	18.4µM*	11.5%	10µM*
O=C(NCc1ccc2c(c1)OCO2)c1nc(S(=O)(=O)Cc2ccccc2)ncc1Cl	u	20.6µM*	u	u	-1.8%
O=S(=O)(c1ccccc1)N1CC2CC(Br)C(Br)CC21 (stereo not drawn)	i	i	x	x	2.0%
SMILES	KB-V1 MDR tox	KB-3-1 cytotox	MCF10A rereplic	SW480 rerep	PINK1 expr mod
O=C(COC(=O)c1cc([N+](=O)[O-])ccc1N1CCOCC1)Nc1ccc(Cl)cc1	u	i	12.7%	1.4%	8.3%
CC1(C)CC(=O)C(C=Nc2ccc(N)cc2)=C(O)C1	i	i	0.651µM*	u	4.5%
CC(C)CC(=O)Nc1c2c(nn1-c1cccc(Cl)c1)CS(=O)(=O)C2	i	i	14.1%	5.8%	0.0%
CC1CC1C(=O)Nc1nc(-c2ccc(Cl)s2)cs1 (stereo not drawn)	13µM*	u	10.3%	3.6%	12.3%
Cc1ccc(CSC(Nc2ccc(F)cc2)=C(C#N)C#N)cc1	13µM*	u	13µM*	u	u
CN(C)C(=O)c1ccc(NC(=O)CSc2nnc(-c3cccs3)n2N)cc1	u	i	0.2%	-15.7%	1.8%
COc1ccc(-c2ccc3oc(-c4ccc(OC)cc4)c(-c4ccc(OC)cc4)c3c2)cc1	i	i	0.8%	-3.8%	5.7%
CCOc1ccc(Nc2nc(N)nc(CN3CCN(c4ccccc4F)CC3)n2)cc1	u	i	u	18.2%	-0.8%
CCn1ncc(CN2CCCC(C(=O)Nc3cccc(-c4cc5ccccc5[nH]4)c3)C2)c1C (stereo not drawn)	u	u	16.4µM*	u	0.5%
CCc1ccc(N2CC(C)Cn3c2nc2c3c(=O)[nH]c(=O)n2C)cc1 (stereo not drawn)	i	i	8.3%	-7.5%	0.7%
CCOC(=O)c1cccc(NC(=O)C2CCN(S(=O)(=O)c3cccs3)CC2)c1	7.31µM*	u	16.2%	4.1%	-3.2%[38.3 µM]
COc1ccc2cc(CN(Cc3ccco3)Cc3nnnn3C3CCCCC3)c(=O)[nH]c2c1	u	i	34.7%	u	-1.9%[38.3 µM]
CCOC(=O)[C@]12CCCC=C1N(Cc1ccc(Cl)cc1Cl)C(=O)[C@H](CC(=O)NCCCOC)C2	i	i	x	x	u
Cc1ccc(-n2c(-c3ccccc3)n[nH]c2=S)c(C)c1	i	i	0.651µM*	u	3.4%
CC(=O)NCCNc1ncnc2ccc(-c3c(C)noc3C)cc12	x	x	x	x	1.3%
